Test results reported in PubChem BioAssay (NCI).
About 83,000 compounds went through this panel and 20% of them were active in at least one assay; those are over-represented in the sample as a whole.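 The endpoint reported here, percent growth, reads 100 for growth as untreated, 0 for no net growth and -100 for all cells dead.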 Values without a mark were called inactive. Active and inactive are the calls of the source. Rule for the calls: active = growth percent below 10; inactive = the rest.

What was measured:
Experiment in all cases: NCI-60 one-dose screen, 48 h (100 = growth as untreated, 0 = no growth, -100 = all killed)
Conditions in all cases: 10 µM unless noted
HCT-15 colon = system: HCT-15 colon
HT29 colon = system: HT29 colon
SNB-75 CNS = system: SNB-75 CNS
SNB-19 CNS = system: SNB-19 CNS
U251 CNS = system: U251 CNS
PC-3 prostate = system: PC-3 prostate
SK-MEL-5 melanoma = system: SK-MEL-5 melanoma
UACC-62 melanoma = system: UACC-62 melanoma
SK-MEL-28 melanoma = system: SK-MEL-28 melanoma
SK-MEL-2 melanoma = system: SK-MEL-2 melanoma
EKVX NSCLC = system: EKVX NSCLC
SN12C renal = system: SN12C renal
UO-31 renal = system: UO-31 renal
TK-10 renal = system: TK-10 renal
ACHN renal = system: ACHN renal
CAKI-1 renal = system: CAKI-1 renal
A498 renal = system: A498 renal
CCRF-CEM leukemia = system: CCRF-CEM leukemia
MOLT-4 leukemia = system: MOLT-4 leukemia

Compound	growth (HCT-15 colon)	growth (HT29 colon)	growth (SNB-75 CNS)	growth (SNB-19 CNS)	growth (U251 CNS)	growth (PC-3 prostate)	growth (SK-MEL-5 melanoma)	growth (UACC-62 melanoma)	growth (SK-MEL-28 melanoma)	growth (SK-MEL-2 melanoma)	growth (EKVX NSCLC)	growth (SN12C renal)	growth (UO-31 renal)	growth (TK-10 renal)	growth (ACHN renal)	growth (CAKI-1 renal)	growth (A498 renal)	growth (CCRF-CEM leukemia)	growth (MOLT-4 leukemia)
C[C@H]1[C@@H]2[C@H]3CC[C@@H]4[C@@]5(C)Cc6c([nH]c7ccccc67)C(C)(C)[C@@H]5CC[C@@]4(C)[C@]3(C)CC[C@]23CO[C@]1(C)[C@@H](C(=O)/C=C/c1ccccn1)C3	85.9%	82.6%	90.9%	85.6%	81.7%	60.3%	88.5%	79%	97.4%	115%	102%	87.1%	60.4%	123%	92.4%	63%	101%	63%	78.8%
O=C1/C(=C\c2ccco2)SC(=S)N1CCc1ccc(O)cc1	92.7%	114%	78.5%	95.6%	96.7%	97.5%	97.4%	85.3%	98.3%	104%	91.1%	91.6%	54%	130%	96%	83.4%	97.1%	44.8%	82.2%
N#CC1=C(N)Oc2c(c(N)nn2-c2ccccc2)C1c1ccc(Cl)cc1Cl (stereo not given)	100%	115%	73.2%	95.2%	91.6%	94.5%	101%	88.7%	104%	101%	91.2%	99.5%	73.8%	123%	99%	90.1%	90.7%	95.6%	88.3%
C=COCCCCCCCCCCCCCCCCCC	114%	102%	122%	96.9%	106%	84.5%	112%	88.6%	104%	111%	118%	88.4%	124%	101%	108%	99.7%	92.7%	91.5%	96.3%
C=C(C)[C@@H]1CC[C@]2(C)CC[C@]3(C)[C@H](CC[C@@H]4[C@@]5(C)CCCNC(C)(C)[C@@H]5CC[C@]43C)[C@@H]12	19.2%	3.37% (active)	85.9%	96.3%	11.9%	78.9%	98.4%	105%	105%	119%	103%	82.1%	88.2%	142%	95.5%	75.3%	79.7%	52%	46.6%
CN1CCN(c2ccc3nc(-c4[nH]ncc4Nc4ncnc5c4OCCCN5)[nH]c3c2)CC1	-64.7% (active)	-24.6% (active)	-93.1% (active)	-46% (active)	-55.7% (active)	-58.5% (active)	-93.4% (active)	-74.9% (active)	-73.1% (active)	-56.1% (active)	-59.6% (active)	-59.5% (active)	-77.3% (active)	-62.7% (active)	-98.4% (active)	-86.2% (active)	-95.7% (active)	-25.7% (active)	-22.5% (active)
Cc1ccc(S(=O)(=O)Nc2ccc(-c3cc(-c4cccc(F)c4)c(C#N)c(=O)[nH]3)cc2)cc1	58.2%	54.6%	85%	84.3%	71%	68.8%	82%	60.3%	97.4%	112%	83.4%	83.7%	68.6%	115%	91.3%	60.2%	85.2%	68.4%	76.9%
c1ccc2c(-c3nc(-c4c[nH]c5ncccc45)cs3)c[nH]c2c1	84.9%	79.2%	88.4%	97.8%	104%	84.2%	106%	96.9%	112%	102%	80.5%	76.7%	52.5%	120%	97.3%	98.7%	91.8%	75.4%	85.6%
CC1(C)[C@@H](O)CC[C@]2(C)[C@H]3CC[C@@H]4[C@H]5[C@H](C(=O)/C=C/c6ccc(C(F)(F)F)cc6)CC[C@]5(CO)CC[C@@]4(C)[C@]3(C)CC[C@@H]12	34.4%	36.1%	60%	61.1%	53.6%	43.9%	13.1%	36.5%	54.6%	83.7%	71.2%	58.8%	46.7%	105%	25.9%	47.4%	-1.48% (active)	28.4%	14%
NC(N)=N/N=C/c1ccc(-c2ccc(-c3ccc(Cl)cn3)s2)cc1	-4.03% (active)	11.9%	88.9%	94.2%	20.6%	-42.3% (active)	91.6%	99.1%	99.2%	109%	98.9%	89.8%	78%	112%	92.2%	81.5%	88.8%	29.7%	73.7%
COc1cc(OC)c2c(c1)c1nc3cc(C)c(C)cc3nc1n2CCN(C)C	77.2%	85.8%	74.6%	89.1%	90.9%	85.3%	94.4%	94.3%	104%	103%	89.2%	82.1%	74.1%	182%	84.3%	69.7%	105%	79.6%	73.2%
COc1cnc2c(c1)C(=O)c1c-2n(CCCN2CCN(CCO)CC2)c(=O)c2cc([N+](=O)[O-])ccc12	-26.3% (active)	-85.7% (active)	73.1%	-1.88% (active)	-84.2% (active)	44.4%	53.9%	37.8%	102%	108%	66%	54%	36.6%	97.2%	25.1%	37.8%	-5.96% (active)	-5.14% (active)	0.798% (active)
CC(=O)O[C@H]1CC[C@]2(C)[C@H]3C(=O)C=C4[C@@H]5C[C@](C)(C(=O)N6CCCNCC6)CC[C@]5(C)CC[C@@]4(C)[C@]3(C)CC[C@H]2C1(C)C	-96.5% (active)	-63.5% (active)	80.1%	9.77% (active)	-94.5% (active)	6.04% (active)	90.2%	13.7%	-74.5% (active)	96.2%	54.8%	-82.1% (active)	-85.5% (active)	-14.3% (active)	-100% (active)	-99.3% (active)	74.1%	-31.5% (active)	-23.6% (active)
Nc1c2c(nc3ccc(Cl)cc13)CC(c1ccc(O)cc1)CC2=O (stereo not given)	29.3%	101%	30.5%	45.8%	47.2%	49.2%	23.6%	32.8%	57%	61.3%	29.8%	58.7%	60%	81.5%	49.4%	48.3%	86.5%	43.4%	46.9%
Clc1ccc2[nH]cc(-c3nc(-c4c[nH]c5ncccc45)cs3)c2c1	1.33% (active)	16.1%	56.8%	65.1%	34.6%	39.2%	64.9%	44.2%	85.9%	48.1%	42.7%	56.7%	22.2%	46.1%	25.9%	17.1%	60.2%	31.2%	16.1%
